GRK2 aptamer HTS – inhibitors of human GRK2 displacing RNA aptamer | inhibition of aptamer binding, % at 10 µM | bead flow cytometry, FAM-aptamer displacement from GRK2 | P25098 | 330,000 compounds, 0.59% hits;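 active = inhibition of aptamer binding above 40%, roughly 3 SD of noise, on plates passing a quality check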;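 note: median bead fluorescence of bound FAM aptamer so fluorescent compounds give negative values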
HDAC3 inh – human HDAC3 inhibition; 320,000 compounds, 0.15% hits; recombinant HDAC3, fluorogenic peptide/trypsin coupled, fluorescence; inhibition, % at 8.3 µM; AID 2718; O15379; in the data active = inhibition above about 26%, passing the limit was not always enough; inconclusive = no clear call, values can overlap the other calls
Target sequence (O15379 whole entry, looked up): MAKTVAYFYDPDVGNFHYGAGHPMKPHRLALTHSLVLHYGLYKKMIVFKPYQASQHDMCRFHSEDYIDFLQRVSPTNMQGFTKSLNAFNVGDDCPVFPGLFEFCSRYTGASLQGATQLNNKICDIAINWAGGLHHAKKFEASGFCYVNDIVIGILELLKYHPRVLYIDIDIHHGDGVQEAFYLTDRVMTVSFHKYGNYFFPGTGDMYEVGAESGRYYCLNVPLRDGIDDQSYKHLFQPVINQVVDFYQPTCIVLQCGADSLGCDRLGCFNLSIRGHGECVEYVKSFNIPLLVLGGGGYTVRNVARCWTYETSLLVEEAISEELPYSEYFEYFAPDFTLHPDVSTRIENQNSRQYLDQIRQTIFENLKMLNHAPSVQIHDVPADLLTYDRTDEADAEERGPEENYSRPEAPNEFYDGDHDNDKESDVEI
Neddyl block – cullin neddylation inhibition | inhibition, % at 25 µM | TR-FRET cullin neddylation, biochemical | 360,000 compounds, 0.58% hits | AID 651699; in the data active = inhibition above about 36%
H9c2 protect – modulators protecting cardiomyocytes from myocardial damage; H9c2 cardiomyocytes, H2O2 injury protection, ATPLite, 2 h; protection from H2O2 cell death, % at 20 µM; 360,000 compounds, 0.63% hits; AID 588492;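 active = compounds giving at least 50% protection of heart cells from peroxide-induced death in the single-dose screen, raw or plate-pattern-corrected value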;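 note: 0% = DMSO wells with peroxide and 100% = DMSO wells without peroxide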
GRK2 CP1 – confirmation of human GRK2 inhibitors displacing RNA aptamer; shares compounds with GRK2 aptamer HTS; bead-bound GRK2, FAM-aptamer displacement, flow cytometry; aptamer displacement, % at 10 µM; 2,000 compounds, 4% hits;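 active = aptamer displacement above 40%, near three times the noise of non-fluorescent compounds, on plates passing quality checks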;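 note: negative values mostly reflect intrinsic compound fluorescence rather than true enhancement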
Aptamer quench 1 – quenches fluorescent RNA aptamer, GRK2 hit artifact; shares compounds with GRK2 aptamer HTS; Fluorescent RNA aptamer beads, quenching, flow cytometry; stronger effect = higher value; fluorescence change (kMESF span), kMESF (test concentration not listed); 110 tested, under 10 active; AID 504521;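 active = compounds whose bead fluorescence drops by more than 37 kMESF across the dose range, marking them as dye quenchers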
Aptamer quench SP – aptamer fluorescence quenching in GRK2 counter-screen | shares compounds with GRK2 aptamer HTS | Carboxyfluorescein RNA aptamer on beads, flow cytometry quenching; stronger effect = lower value | fluorescence response (% of DMSO), % at 10 µM | 2,000 tested, under 10 active | AID 504580;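 active = compounds that quench the bead-bound fluorescent RNA probe, cutting fluorescence to under half of the solvent control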;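 note: counterscreen run without GRK2 so only probe quenching by compound is measured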
GRK2 confirm 2 – human GRK2 inhibition confirmation, cherry pick 2 | shares compounds with GRK2 aptamer HTS | bead-bound GRK2, FAM-aptamer displacement, flow cytometry | inhibition of aptamer binding, % at 10 µM | 360 tested, under 10 active;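 active = inhibition of aptamer binding above 40%, about triple the noise seen with nonglowing compounds, on plates passing quality control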;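 note: negative values mostly come from compounds that fluoresce themselves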
FAM quench SP – counter-screen for GRK2 binding hits: quenchers of fluorescent RNA aptamer; shares compounds with GRK2 aptamer HTS; carboxyfluorescein RNA aptamer beads, flow cytometry quenching; stronger effect = lower value; fluorescence response vs DMSO, % at 10 µM; 360 tested, under 10 active;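 active = response vs DMSO under 50%, meaning signal dropped by over half, treated as fluorescence quencher; inconclusive = no clear call, values can overlap the other calls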;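 note: labelled aptamer on streptavidin beads without GRK2 as a quench counter-screen; 100% = bead fluorescence of DMSO wells and lower means quenching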
Numbers without * were called inactive; ? = inconclusive; nt = not tested or not shown. In the library only some 1.8% were active in any assay of this set; here they are far more common.

SMILES | GRK2 aptamer HTS | HDAC3 inh | Neddyl block | H9c2 protect | GRK2 CP1 | Aptamer quench SP | others
O=C(NN1C(=O)/C(=C/C=C/c2ccccc2)SC1=S)c1ccncc1 | 3 | 8 | 0 | -1 | nt | nt
COc1ccc(-c2nn(C)c3sc(C(=O)NCCN(C)C)cc23)cc1OC | 0 | 5 | 32 | 4 | nt | nt
COc1ccc2oc(=O)c(-c3nnc(N)s3)cc2c1 | 4 | 2 | 38 | 31 | nt | nt
O=C(CCN1CCN(S(=O)(=O)c2cccc([N+](=O)[O-])c2)CC1)Nc1ccccc1F | 0 | 4 | -32 | -6 | nt | nt
COc1ccc(SCC(=O)Nc2ccccc2Cl)cc1 | 65* | -2 | 8 | -2 | nt | nt | GRK2 confirm 2=3;FAM quench SP=101
CCOc1ccc(CCNC(=O)C2CC(C)=CCC2C(=O)O)cc1OCC (stereo unspecified) | 66* | 3 | 8 | -2 | 53* | 98 | Aptamer quench 1=4.1
CN(c1ccccc1)c1ccc(/C=C(/CCC(=O)O)c2nc3ccccc3s2)cc1[N+](=O)[O-] | nt | nt | -27 | -4 | nt | nt
CC(=O)c1cccc(NC(=O)c2c(C)nn(-c3ccccc3)c2Cl)c1 | 0 | -13 | 4 | 4 | 2 | 84
C/C(=N\NC(=O)c1c(Cl)cnn1C)c1cccnc1 | nt | nt | -6 | 3 | nt | nt
Cc1nnc(Nc2ccc(C(=O)NCCO)cc2)c2ccccc12 | 49* | 1 | 9 | 4 | 0 | 98
O=C(CC1C[C@H](C(=O)N2CCOCC2)[C@@]2(CCC3CCCC3)c3[nH]c4ccccc4c3CCN2C1=O)NCc1ccco1 (stereo partly specified) | 1 | -6 | -12 | -3 | nt | nt
Cc1ccc(C)c(S(=O)(=O)N2CCN(C(=O)CCc3c[nH]c4ccccc34)CC2)c1 | 1 | -3 | 9 | -3 | nt | nt
C[C@H](CO)N1C[C@H](C)[C@@H](CN(C)Cc2ccncc2)Oc2c(NC(=O)C3CC3)cccc2C1=O | 2 | -1 | -9 | 4 | nt | nt
COc1cccc(CN(C)C(=O)c2cc(COc3ccc4ncccc4c3)on2)c1 | 2 | -6 | -2 | -26 | nt | nt
CCc1ccc(NC(=O)CCS(=O)(=O)c2ccc3c(c2)CCN3C(C)=O)cc1 | 0 | 3 | 3 | 2 | nt | nt
Cc1cccc(NC(=O)c2nc[nH]c2C(=O)NCCN(CCNC(=O)c2[nH]cnc2C(=O)Nc2cccc(C)c2)CCNC(=O)c2[nH]cnc2C(=O)Nc2cccc(C)c2)c1 | 0 | 9 | 20 | 8 | nt | nt
CCC(=O)Nc1cccc(C2=NOC3(C2)C[C@@H](C(N)=O)N(C(=O)CC)C3)c1 (stereo partly specified) | 2 | -3 | -15 | 7 | nt | nt
O=C(c1cccc(NS(=O)(=O)c2ccc(Br)cc2)c1)N1CCN(c2ccccc2O)CC1 | nt | nt | 9 | -4 | nt | nt
COc1ccccc1C(=O)COC(=O)CN1C(=O)C2CC=CCC2C1=O (stereo unspecified) | 0 | 0 | 1 | -5 | nt | nt
Cc1cccc(C(=O)O/N=C(\N)c2ccc(Cl)cc2)c1 | 11 | 0 | -1 | -16 | -2 | 100
COc1cc(OC)cc(-c2c(-c3cccs3)c3cc(-c4cnc(OC)nc4)ccc3n2C)c1 | 68* | -3 | -54 | -1 | -7 | 105
O=C(Nc1ccc(F)cc1)c1cc2cc(Cl)ccc2[nH]1 | 58* | -2 | -79 | 2 | nt | nt | GRK2 confirm 2=-25;FAM quench SP=100
CCOCCCNC(=O)CS(=O)(=O)Cc1nc(-c2cccc(OC)c2)oc1C | 56* | 9 | -4 | 0 | 2 | 100
Cc1ccccc1C(=O)Nc1cccc(-c2ccc(N3CCOCC3)nn2)c1 | 1 | 5 | -4 | -9 | -3 | 96
COc1ccccc1C(=O)N1[C@@H](C(C)C)COc2cc(Br)ccc2S1(=O)=O | nt | nt | -6 | -10 | nt | nt
SMILES | GRK2 aptamer HTS | HDAC3 inh | Neddyl block | H9c2 protect | GRK2 CP1 | Aptamer quench SP | others
CC(C)CCNC(=S)Nc1ccccn1 | 6 | 6 | 2 | -4 | nt | nt
O=C(Nc1ccc(S(=O)(=O)Nc2nccs2)cc1)c1cc(-c2ccccc2Cl)nc2ccccc12 | 1 | 10 | -15 | 48 | 2 | 108
O=C(CCN1C(=O)/C(=C/c2ccccc2)SC1=S)NC1CCS(=O)(=O)C1 (stereo unspecified) | 4 | 6 | -25 | -12 | nt | nt
CC(C)Cn1c(CN(C)Cc2ccccc2)nc2c1c(=O)n(C)c(=O)n2C | 76* | nt | 3 | -18 | -4 | 98
O=C1CN(C(=O)c2ccc(Cl)c([N+](=O)[O-])c2)c2ccccc2N1 | 3 | 7 | -23 | 2 | nt | nt
Cc1cc(=O)n2nc(N3CCCC(C(=O)NCc4ccccc4Cl)C3)sc2n1 (stereo unspecified) | 0 | 7 | -6 | 1 | -1 | 102
Cn1cc(S(=O)(=O)Nc2ccc(Br)cc2F)c(=O)n(C)c1=O | 2 | -3 | 8 | 7 | nt | nt
CCOc1ccc(-n2nc(C(=O)NC3CCCCC3)c3ccccc3c2=O)cc1 | 81* | -7 | -177 | 1 | -4 | 102
COc1ccc2nc(COC(=O)c3ccco3)c(C(C)=O)[n+]([O-])c2c1 | 1 | 1 | 13 | -1 | nt | nt
O=C(NCc1ccccn1)C1CCN(Cc2cnn(-c3ccccc3)c2-n2cccc2)CC1 | 0 | 2 | -2 | -2 | 2 | 95
CC(C)(C)n1nnnc1C(c1ccccc1OC(F)(F)F)N1CCN(C/C=C/c2ccccc2)CC1 (stereo unspecified) | nt | nt | 13 | -7 | nt | nt
O=C(COc1coc(CN2CCCc3ccccc32)cc1=O)Nc1ccc([N+](=O)[O-])cc1 | 62* | nt | -13 | 6 | -5 | 100
CC(=O)Nc1cc(-c2ccccc2F)cn2c(-c3ccccc3)cnc12 | nt | nt | 31 | 4 | nt | nt
Cc1cc(/C=N/N2CCN(C)CC2)c(C)n1-c1ccccc1F | 50* | 0 | 1 | 0 | 1 | 99
Cc1nn(-c2cccc(Cl)c2)nc1C(=O)Nc1cccc(C(=O)NC2CC2)c1 | 2 | 6 | -47 | 32 | 1 | 96
CCc1c(C)c(C#N)c2nc3ccccc3n2c1NCCN(C)C | 1 | -6 | 38 | 4 | nt | nt
CCOc1ccccc1-c1cc(C(=O)N/N=C/c2cccnc2)c2ccccc2n1 | 0 | 3 | 22 | 4 | nt | nt
O=C(NN1C(=O)c2ccccc2NC1c1ccccn1)c1ccc([N+](=O)[O-])cc1 (stereo unspecified) | 3 | -1 | -24 | 7 | nt | nt
O=[N+]([O-])c1cccc(S(=O)(=O)N2CCN(c3ccccn3)CC2)c1 | 0 | -5 | -22 | 14 | nt | nt
O=C(O)c1ccc2c(c1)[C@@H]1C=CC[C@@H]1[C@H](c1ccccn1)N2 | 42* | 7 | -11 | 0 | 23 | 101
Cc1nnc(NC(=O)c2ccc3ccccc3n2)s1 | 0 | 5 | -5 | -4 | nt | nt

High-throughput results (PubChem BioAssay)
